# An excerpt weighted towards active compounds, which were near 15% of everything screened.
# HCV inhibitor – qHTS Assay for Inhibitors of Hepatitis C Virus (HCV); Potency, µM (highest dose often 41.8 µM), for inactives: top-dose activity change, negative = inhibition, most hits filed as inhibitors; 340,000 compounds, 3.4% hits; Huh7.5.1 HCVcc-Cre infection, luciferase reporter, 44 h; note: potency is the fitted concentration of half-maximal effect; % is set by controls: 0 for no effect and ±100 for the full control effect
#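 A cell-based infection assay in which seeded cells (1,000 per well) receive test compound after 4 h, are inoculated with HCVcc-Cre at approximately 0.5 moi, and are incubated 44 h before luminescence detection.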
# SARS PLP yeast – qHTS of Yeast-based Assay for SARS-CoV PLP | Potency, µM (doses to about 32.9 µM), inactives show at the highest dose activity, positive = growth rescue, usual class: activators | 330,000 compounds, 0.19% hits | AID 485353, 2010 | S. cerevisiae expressing SARS-CoV PLpro, growth rescue; calls by dose curve; note: potency is the fitted concentration of half-maximal effect; 0% is about no effect; nearly all actives have a fitted effect of over 55% in size
# Sm TGR inh – qHTS Assay for the Inhibitors of Schistosoma Mansoni Peroxiredoxins; Schistosoma mansoni thioredoxin glutathione reductase (TGR), Q962Y6; purified TGR, DTNB reduction, TNB absorbance 405 nm; Potency, µM (doses to about 114 µM), for inactives: at the highest dose activity change, negative = inhibition, most hits filed as inhibitors; 360,000 compounds, 3% hits; AID 485364, 2010; note: potency is the fitted concentration of half-maximal effect; % is set by controls: 0 for no effect and ±100 for the full control effect; nearly all actives have a fitted effect of over 60% in size
#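 TGR 20 nM + NADPH 100 uM (dispensed conc.), cpd preinc 15 min RT; start with NADPH (500 uM addition) then DTNB (15 mM addition). Kinetic TNB absorbance, 405 nm filter. Four-parameter Hill fit across titration.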
# HCMV antiviral – qHTS Assay for inhibitors of the human cytomegalovirus (HCMV) | HFF cells, HCMV-luciferase reporter, 72 h; active compounds read low | activity change, negative = inhibition, % at 57.5 µM | 410,000 compounds, 4.5% hits | AID 1259415, 2018; in the data active = activity change below about -60%; inconclusive = no clear call, values can overlap the other calls; inactive = above about -39%; note: % is set by controls: 0 for no effect and ±100 for the full control effect
#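 Screen run at 2 compound doses on HFFs infected with reporter HCMV, MOI 1 PFU/cell. Luciferase activity from cell lysates at 72 h post infection gave inhibition relative to buffer-only and Salinomycin wells.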
# Pf growth 96h – Primary qHTS for delayed death inhibitors of the malarial parasite plastid, 96 hour incubation; P. falciparum luciferase reporter growth, 96 h; Potency, µM (series often up to 28.7 µM), without a hit: at the top dose activity change, negative = inhibition, actives largely listed as inhibitors; 320,000 compounds, 6.9% hits; AID 504834, 2011; note: potency is the fitted concentration of half-maximal effect; % is set by controls: 0 for no effect and ±100 for the full control effect
#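 Delayed-death screen, second-generation endpoint: infected erythrocytes, 2% hematocrit, 0.05% parasitemia final; 96 hours at 37 C, 5% CO2; luciferase detection reagent; luminescence decrease equals reduced growth.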
# Pf growth 48h – Primary qHTS for delayed death inhibitors of the malarial parasite plastid, 48 hour incubation; P. falciparum luciferase growth in erythrocytes, 48 h; Potency, µM (top dose mostly 28.7 µM), for inactives: top-dose activity change, negative = inhibition, usual class: inhibitors; 310,000 compounds, 5.9% hits; note: potency is the fitted concentration of half-maximal effect; % is set by controls: 0 for no effect and ±100 for the full control effect
#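 Cell-based growth assay: transgenic P. falciparum expressing firefly luciferase, cultured in red cells within RPMI 1640 containing 0.5% w/v Albumax, 24 mM bicarbonate and gentamycin. A drop in luciferase activity indicates inhibition.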
# * hit, by the source's call; ? = inconclusive; . = not tested or not shown; [ ] = another dose, or the depositor's remark. Unless noted, calls come from the whole dose curve; as a rule, active = well fitted curve in the direction sought with a large enough effect; inconclusive = small, poorly fitted or top-dose-only effect, or another doubt; inactive = no such curve, though single readings can be large; an effect the other way counts as inactive or inconclusive.
SMILES,HCV inhibitor,SARS PLP yeast,Sm TGR inh,HCMV antiviral,Pf growth 96h,Pf growth 48h
COc1ccc(CNC(=O)C2CC(=O)N(C3CCCC3)C2)cc1 (stereo unspecified),3%,-3%,0%,11,50%,16%
c1ccc(C[C@H]2CN=C(Nc3ccccc3)N2CCC2CCCC2)cc1,?,0%,-6%,-13,?,?
CCOc1ccc2c(c1)[C@@H]1C=CC[C@@H]1[C@H](c1ccccc1Cl)N2,.,.,-7%,-7,.,.
CCCCOc1ccc(N2C(=O)C(C)CNC2=S)cc1 (stereo unspecified),24%,.,.,-99*,.,.
CCN(c1ccccc1)S(=O)(=O)c1cc(C(=O)Nc2ccc(F)c(F)c2)ccc1F,4.5µM*,-11%,-1%,-91*,-14%,?
O=C(CSc1nc2ccccc2c(=O)n1Cc1ccco1)c1ccccc1,?,-5%,-15%,-69*,0%,-19%
c1ccc(-n2c(SCc3nc(-c4cccs4)no3)nnc2-c2ccco2)cc1,?,-13%,45µM*,-40,0%,?
CCn1cc([N+](=O)[O-])c(C(=O)Nc2nc3ccc(OC)cc3s2)n1,?,1%,.,-89*,7%,38%
CC(C)c1ccc(CN2CCC(Oc3ccc(C(=O)N4CCCC4)cc3)CC2)cc1,?,-4%,-34%,1,-31%,6.6µM*
Cc1cc(Br)ccc1NC(=O)CNC(=O)Cn1ncc(Cl)c(Cl)c1=O,2.2µM*,0%,1.4µM*,-101*,1%,11%
CCN(c1ccccc1)S(=O)(=O)c1cccc(C(=O)NCC(c2ccc(OC)cc2)N2CCCCC2)c1 (stereo unspecified),.,.,.,-19,.,.
Cc1ccc([C@H]2C[C@H](O)[C@@H](n3cc(C4CC4)nn3)CN2C(=O)c2cccs2)cc1,.,.,.,-3,.,.
COc1ccc(CC(=O)Nc2cccc(S(=O)(=O)N3CCCCCC3)c2)cc1OC,?,-16%,-3%,-83*,?,?
CCc1c(C)sc2nc3c(C(=O)N4CCOCC4)cc(C(=O)c4cc(F)ccc4O)cn3c(=O)c12,?,3%,-3%,-10,2.1µM*,?
Clc1ccccc1-c1nnc2sc(-c3cccs3)nn12,19%,22µM*,-6%,22,.,?
O=C(NCC(c1ccco1)N1CCOCC1)c1ccc([N+](=O)[O-])cc1 (stereo unspecified),20%,-2%,4µM*,0,4%,-5%
COc1ccc(CNc2nc(-c3ccco3)nn2C(=O)c2ccccc2C)cc1,.,.,0%,72,.,.
COc1cccc(COC(=O)c2cc(S(=O)(=O)N3CCCCC3)ccc2N2CCOCC2)c1OC,-24%,-4%,2%,-4,?,6.6µM*
COc1ccc(N(C(=O)CNC(=O)c2ccco2)C(C(=O)NCC2CCCO2)c2ccccc2)cc1 (stereo unspecified),21%,-2%,4%,0,?,0%
COc1ccc(OC)c(NC(=O)c2cc3c(=O)n4cccc(C)c4nc3n2C)c1,.,.,-2%,-37,.,.
O=C(Cn1cnc2c(NC(=O)OCc3ccccc3)ncnc21)NCCN1CCOCC1,1%,-3%,1%,14,27%,23%
Brc1ccc(-c2csc(N3CCC(c4ccccc4)C3)n2)cc1 (stereo unspecified),?,-2%,15%,-6,8.3µM*,31%
CCc1cccc(NC(=O)c2ccc(CNS(=O)(=O)c3ccc4c(c3)C(C)(C)C(=O)N4C)cc2)c1,.,.,1%,?,.,.

# Bioassay records deposited in PubChem BioAssay by National Center for Advancing Translational Sciences (NCATS).
